These results are taken from PubChem BioAssay.

Values without a mark were called inactive. For some of these results: Measured potencies and affinities stand elsewhere. Activity calls are given as the source filed them. Unless noted, the rule behind the calls is not given here.

The nature of experiment [1]: antimalarial activity against Dd2 strain (AID 2302;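 active = growth inhibition above 50% at the single 2 µM test dose, taken to imply half-maximal potency below 2 µM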;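 note: 0% = DMSO untreated growth and 100% = chloroquine plus artemisinin killed control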). The following applies: P. falciparum Dd2 in RBCs, LDH growth readout, 72 h; at 2 µM; hits give high values.
Experiment [2] can be described thus: HepG2 cytotoxicity, primary screen, cytotoxicity control for P. falciparum antimalarial project, cell-based, ATP luminescence (AID 2303;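 active = inhibition above 50%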;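 note: 0% = DMSO wells and 100% = digitonin-killed cells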). The note with it: HepG2 viability, 24-48 h, at 10 µM, hits give high values.
Experiment [3] concerns the target L-lactate dehydrogenase (Plasmodium falciparum (isolate CDC / Honduras)) (UniProt Q27743). Kind of experiment: PfLDH activity inhibition – cell lysate, 3D7 strain, counter-screen for P. falciparum growth inhibition project (AID 2304).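 Note: 0% = vehicle and 100% = reference inhibitor.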 The following applies: P. falciparum 3D7 crude extract, LDH APAD/NBT absorbance; at 2 µM; hits give high values. Background: A counterscreen serves to expose hits that act by an unwanted route or on another target.

A short description of experiment [4]: inhibition of 3D7 malaria parasite growth – strain 3D7 (AID 2306).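 Note: 0% = DMSO wells and 100% = chloroquine plus artemisinin control wells.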 The following applies: P. falciparum 3D7 erythrocytic growth, LDH absorbance, 72 h; at 2 µM; hits give high values.
For experiment [5], the target named is Calcium-dependent protein kinase 1 (Plasmodium falciparum (isolate 3D7)) (UniProt P62344). The experiment in a line: PfCDPK1 kinase inhibitors, biochemical, TCAMS library (AID 1159585; cut-off not given, nearly all actives have IC50 up to about 0.98 µM;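 note: inhibitors leave more ATP so luminescence rises with inhibition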). The note with it: recombinant PfCDPK1, Kinase-Glo ATP depletion luminescence. Background: Kinase-Glo measures the ATP left after a reaction by luminescence.
Experiment [6] has as its target Plasmodium falciparum protein kinase 6 (PK6, PF3D7_1337100) (UniProt Q8IDW1). Kind of experiment: PfPK6 kinase inhibitors, biochemical, TCAMS library (AID 1159586). The following applies: recombinant PfPK6, Kinase-Glo ATP depletion luminescence.
For experiment [7], the target named is Protein kinase 7 (PK7), Plasmodium falciparum 3D7 (PF3D7_0213400) (UniProt Q7YTF7). The experiment in a line: inhibition of Plasmodium PK7 catalytic activity – biochemical, TCAMS antimalarial set, Kinase-Glo luminescence (AID 1159587). The following applies: recombinant PfPK7, Kinase-Glo ATP depletion luminescence.
For experiment [8], the target named is Calcium-dependent protein kinase 4 (Plasmodium falciparum (isolate 3D7)) (UniProt Q8IBS5). The experiment in a line: PfCDPK4 kinase inhibitors, biochemical, TCAMS library (AID 1159588; cut-off not given, nearly all actives have IC50 up to about 0.91 µM). The note with it: recombinant PfCDPK4, Kinase-Glo ATP depletion luminescence.
Calcium-dependent protein kinase 4 (Plasmodium falciparum (isolate 3D7)), sequence (Q8IBS5 whole entry, looked up): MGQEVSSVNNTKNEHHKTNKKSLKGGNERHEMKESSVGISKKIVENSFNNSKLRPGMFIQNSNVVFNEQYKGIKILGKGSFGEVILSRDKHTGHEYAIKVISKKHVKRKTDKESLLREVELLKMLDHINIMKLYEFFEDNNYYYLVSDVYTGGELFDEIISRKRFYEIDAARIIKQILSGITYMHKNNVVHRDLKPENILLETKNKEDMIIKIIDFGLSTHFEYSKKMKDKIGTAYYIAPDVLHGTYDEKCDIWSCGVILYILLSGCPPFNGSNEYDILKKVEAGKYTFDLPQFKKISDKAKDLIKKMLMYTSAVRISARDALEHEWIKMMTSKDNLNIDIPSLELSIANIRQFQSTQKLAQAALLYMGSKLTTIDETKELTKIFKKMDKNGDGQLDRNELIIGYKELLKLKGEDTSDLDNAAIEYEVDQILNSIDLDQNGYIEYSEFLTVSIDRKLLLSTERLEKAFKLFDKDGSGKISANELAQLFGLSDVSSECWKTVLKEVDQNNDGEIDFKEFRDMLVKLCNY

Plasmodium falciparum protein kinase 6 (PK6, PF3D7_1337100), sequence (Q8IDW1 1-305): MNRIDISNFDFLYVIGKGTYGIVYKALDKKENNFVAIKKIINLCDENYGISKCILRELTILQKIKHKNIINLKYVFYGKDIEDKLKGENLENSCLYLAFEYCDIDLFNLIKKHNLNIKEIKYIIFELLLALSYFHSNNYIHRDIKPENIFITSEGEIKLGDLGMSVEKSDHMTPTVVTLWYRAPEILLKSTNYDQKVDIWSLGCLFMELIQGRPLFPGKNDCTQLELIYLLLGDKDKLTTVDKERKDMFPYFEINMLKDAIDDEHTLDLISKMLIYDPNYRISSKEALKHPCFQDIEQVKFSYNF
Calcium-dependent protein kinase 1 (Plasmodium falciparum (isolate 3D7)), sequence (P62344 whole entry, looked up): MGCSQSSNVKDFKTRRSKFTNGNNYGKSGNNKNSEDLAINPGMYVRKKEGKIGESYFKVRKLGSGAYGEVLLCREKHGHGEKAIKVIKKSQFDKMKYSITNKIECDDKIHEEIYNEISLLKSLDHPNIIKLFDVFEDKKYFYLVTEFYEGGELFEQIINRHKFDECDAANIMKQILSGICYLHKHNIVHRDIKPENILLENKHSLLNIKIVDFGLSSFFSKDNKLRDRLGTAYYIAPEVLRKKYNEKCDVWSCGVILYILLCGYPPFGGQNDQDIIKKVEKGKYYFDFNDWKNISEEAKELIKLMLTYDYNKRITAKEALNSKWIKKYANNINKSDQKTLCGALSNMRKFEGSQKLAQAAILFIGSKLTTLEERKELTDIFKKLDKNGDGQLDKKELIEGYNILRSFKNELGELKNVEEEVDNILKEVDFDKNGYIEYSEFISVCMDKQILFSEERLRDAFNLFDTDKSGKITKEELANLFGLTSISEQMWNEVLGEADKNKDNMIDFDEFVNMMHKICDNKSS
L-lactate dehydrogenase (Plasmodium falciparum (isolate CDC / Honduras)), sequence (Q27743 whole entry, looked up): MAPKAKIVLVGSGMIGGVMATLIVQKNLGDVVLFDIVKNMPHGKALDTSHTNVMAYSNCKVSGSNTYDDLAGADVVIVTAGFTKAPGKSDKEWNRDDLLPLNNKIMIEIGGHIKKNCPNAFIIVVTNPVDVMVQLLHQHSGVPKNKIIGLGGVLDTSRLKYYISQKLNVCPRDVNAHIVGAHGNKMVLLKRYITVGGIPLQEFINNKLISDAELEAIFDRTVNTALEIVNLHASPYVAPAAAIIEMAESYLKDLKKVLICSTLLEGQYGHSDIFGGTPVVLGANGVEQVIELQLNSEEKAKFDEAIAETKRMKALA
Protein kinase 7 (PK7), Plasmodium falciparum 3D7 (PF3D7_0213400), sequence (Q7YTF7 1-343): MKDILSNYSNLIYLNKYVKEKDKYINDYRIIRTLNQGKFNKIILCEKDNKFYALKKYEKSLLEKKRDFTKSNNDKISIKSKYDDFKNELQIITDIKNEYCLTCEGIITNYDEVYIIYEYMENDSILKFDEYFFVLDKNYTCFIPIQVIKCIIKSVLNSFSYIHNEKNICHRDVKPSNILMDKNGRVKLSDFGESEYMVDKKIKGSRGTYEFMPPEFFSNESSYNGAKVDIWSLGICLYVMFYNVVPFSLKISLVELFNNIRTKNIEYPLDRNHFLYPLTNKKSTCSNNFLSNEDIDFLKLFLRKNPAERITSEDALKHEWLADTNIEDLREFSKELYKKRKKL

As for `CC(=O)Nc1nc(C(=O)Nc2cccc(-c3ccc(-c4nc5c(C)cccc5[nH]4)cc3)c2)cs1`, the growth inhibition was 61% (active) in experiment [1] and 100% (active) in experiment [4]. Further, the inhibition in experiment [2] was 100% (active); in experiment [3] it was -3%. Moreover, the result in experiment [5], in experiment [6], in experiment [7] and in experiment [8] was inactive.

Consider `CC(C)(C)c1ccc(NC(=O)c2ccc(CN3CCCN(CC4CCCCC4)CC3)cc2)cc1`, for which the results for the growth inhibition in experiment [1] and in experiment [4] were 64% (active) and 99% (active), respectively. The results for the inhibition in experiment [2] and in experiment [3] were 54% (active) and -1%, respectively. For the same compound, the result in experiment [5], in experiment [6], in experiment [7] and in experiment [8] was inactive.

Take `COc1ccc2nc(C)cc(NN=Cc3ccc(F)cc3)c2c1`: the growth inhibition is 99% (active) in experiment [1] and 100% (active) in experiment [4]. Further, the inhibition was 5% in experiment [2] and -8% in experiment [3]. For the same compound, the result in experiment [5], in experiment [6], in experiment [7] and in experiment [8] was inactive.

In the case of `NC(=O)c1ccc(C(=O)Nc2cccc(-c3cccc(-c4nc5ccc(C(F)(F)F)cc5[nH]4)c3)c2)cc1`, the growth inhibition in experiment [1] was 36%; in experiment [4], 100% (active). The inhibition in experiment [2] is 63% (active); in experiment [3] it was -5%. Besides, the outcome in experiment [5], in experiment [6], in experiment [7] and in experiment [8] was inactive.

As for `CN(C)CCCOc1ccc(CN2CC[C@H](NC(=O)c3ccc(Cl)c(Cl)c3)C2)cc1Br`, the growth inhibition in experiment [1] is 34%; in experiment [4], 101% (active). The inhibition is 11% in experiment [2] and -2% in experiment [3]. In addition, the result in experiment [5], in experiment [6], in experiment [7] and in experiment [8] was inactive.

`CC(C)N1CCN(C(=O)c2ccc(CNCCCN3CCN(c4cccc(Cl)c4Cl)CC3)o2)CC1`: the growth inhibition in experiment [1] was 36%; in experiment [4] it was 98% (active). Moreover, the inhibition was 41% in experiment [2] and 1% in experiment [3]. Also, the result in experiment [5], in experiment [6], in experiment [7] and in experiment [8] was inactive.

In the case of `COc1c(CNCCCCCCNCc2cc(Cl)c3ccccc3c2OC)cc(Cl)c2ccccc12`, the growth inhibition in experiment [1] is 45%; in experiment [4], 96% (active). The inhibition in experiment [2] is 100% (active); in experiment [3], -4%. For the same compound, the outcome in experiment [5], in experiment [6], in experiment [7] and in experiment [8] was inactive.

As for `CC1(C)N=C(N)N=C(N)N1c1cccc(I)c1`, the growth inhibition in experiment [1] was 85% (active); in experiment [4], 95% (active). The values for the inhibition in experiment [2] and in experiment [3] were 68% (active) and -2%, respectively. The result in experiment [5], in experiment [6], in experiment [7] and in experiment [8] was inactive.

With `O=C(Nc1ccc(C(F)(F)F)cc1)c1ccc(S(=O)(=O)NC2CCN(CC3CCCCC3)CC2)cc1`, the growth inhibition in experiment [1] is 20%; in experiment [4] it was 101% (active). The inhibition was 30% in experiment [2] and 1% in experiment [3]. The result in experiment [5], in experiment [6], in experiment [7] and in experiment [8] was inactive.

On to `COc1ccc(Nc2ccnc3cc(Cl)ccc23)cc1OC`, for which the values for the growth inhibition in experiment [1] and in experiment [4] were 91% (active) and 104% (active), respectively. Besides, the inhibition in experiment [2] was 36%; in experiment [3], 3%. In addition, the outcome in experiment [5], in experiment [6], in experiment [7] and in experiment [8] was inactive.

As for `CCOc1ccccc1NC(=O)Nc1ccc2c(c1)CCN(C1CCC1)CC2`, the growth inhibition is 2% in experiment [1] and 88% (active) in experiment [4]. In addition, the figures for the inhibition in experiment [2] and in experiment [3] were 15% and -3%, respectively. Moreover, the outcome in experiment [5], in experiment [6], in experiment [7] and in experiment [8] was inactive.

Take `CCc1cc(CNC2CCN(CCc3c(F)cnc4ccc(OC)nc34)CC2)cc2c1OCCO2`: the growth inhibition was 94% (active) in experiment [1] and 100% (active) in experiment [4]. The results for the inhibition in experiment [2] and in experiment [3] were 46% and 1%, respectively. The outcome in experiment [5], in experiment [6], in experiment [7] and in experiment [8] was inactive.

Take `OC(CNCc1ccccc1Oc1ccccc1)c1cccc(C(F)(F)F)c1` (stereo not given): the growth inhibition in experiment [1] was 98% (active); in experiment [4], 104% (active). For the same compound, the values for the inhibition in experiment [2] and in experiment [3] were -1% and 10%, respectively. Moreover, the outcome in experiment [5], in experiment [6], in experiment [7] and in experiment [8] was inactive.

On to `COc1ccc(C(=O)N2CCN(c3ccc([N+](=O)[O-])c(NC4CC4)c3)CC2)cc1Br`, for which the values for the growth inhibition in experiment [1] and in experiment [4] were 68% (active) and 99% (active), respectively. For the same compound, the inhibition is 6% in experiment [2] and 5% in experiment [3]. Moreover, the outcome in experiment [5], in experiment [6], in experiment [7] and in experiment [8] was inactive.

Take `CN(C)c1ccc(C=Cc2ccc3ccccc3n2)c(Cl)c1`: the growth inhibition in experiment [1] is 95% (active); in experiment [4], 94% (active). Besides, the inhibition in experiment [2] is 59% (active); in experiment [3], 1%. Further, the outcome in experiment [5], in experiment [6], in experiment [7] and in experiment [8] was inactive.

Consider `CC(C)COc1ccc(Cl)cc1Cc1ccc(-c2nc3c(cnc4ccccc43)[nH]2)o1`, for which the growth inhibition in experiment [1] was 26%; in experiment [4] it was 87% (active). The inhibition is 21% in experiment [2] and 1% in experiment [3]. For the same compound, the outcome in experiment [5], in experiment [6], in experiment [7] and in experiment [8] was inactive.

`COc1cc([N+](=O)[O-])ccc1NC(=O)Nc1ccc(OC(F)(F)F)cc1`: the growth inhibition in experiment [1] was 72% (active); in experiment [4], 84% (active). In addition, the inhibition was 14% in experiment [2] and 3% in experiment [3]. In addition, the outcome in experiment [5], in experiment [6], in experiment [7] and in experiment [8] was inactive.

On to `COc1cc(C=Cc2ccc3ccccc3n2)cc(Br)c1OCC(=O)N(C)C`, for which the growth inhibition is 87% (active) in experiment [1] and 99% (active) in experiment [4]. Moreover, the values for the inhibition in experiment [2] and in experiment [3] were 28% and 3%, respectively. In addition, the result in experiment [5], in experiment [6], in experiment [7] and in experiment [8] was inactive.

In the case of `COc1ccc(NC(=O)Nc2ccc(-c3cccc(-c4nc5ccccc5[nH]4)c3)cc2)cc1`, the growth inhibition is 41% in experiment [1] and 99% (active) in experiment [4]. Also, the inhibition in experiment [2] is 44%; in experiment [3], 3%. Further, the outcome in experiment [5], in experiment [6], in experiment [7] and in experiment [8] was inactive.

With `CCOc1ccc(C(C)NC(=O)Nc2ccccc2)cc1OCC` (stereo not given), the growth inhibition in experiment [1] is 95% (active); in experiment [4] it was 96% (active). The figures for the inhibition in experiment [2] and in experiment [3] were 14% and 1%, respectively. The result in experiment [5], in experiment [6], in experiment [7] and in experiment [8] was inactive.

The inhibition is the change of the read-out against control, counted positive when it falls.
